The record followed here is PubChem BioAssay.

Values without a mark were called inactive. Activity calls are given as the source filed them. No stated cut-off is given here; in the data, active means inhibition above about 25%; inactive means the rest.

The assay can be described thus: VP16 transactivation inhibitors, counter-screen for SRC1 inhibitor project, cell-based, luminescence, high throughput (AID 588824). The settings on record: cell-based VP16 transactivation luciferase luminescence; at 3.6 µM; active compounds read high. Background: The purpose of a counterscreen is to sort out artefacts and off-target activity.
Turning to `COc1ccc(CCNc2c3ccccc3nc3ccccc23)cc1OC`, the inhibition is 26.2% (active).
Turning to `Cc1oc(C(C)(C)C)cc1C(=O)N1CCN(c2ccc(C(F)(F)F)cn2)CC1`, the inhibition is 15.2%.
With `O=C(Nc1cc(Cl)ccc1N1CCOCC1)c1ccco1` the figure was -5.91%.
Consider `O=C(CSc1nc(C2CC2)nc2ccccc12)Nc1cccc(O)c1`, for which the inhibition is 1.43%.
For `COc1ccc(-n2nc(C(=O)NCC(=O)Nc3cc(OC)c(OC)c(OC)c3)c3ccccc3c2=O)cc1OC`, the inhibition was -6.14%.
Turning to `CN(C)C(=O)c1ccc(-c2n[nH]c(=O)c3ccccc23)cc1`, the inhibition was 18.3%.
Consider `Cc1ccc(S(=O)(=O)N2CCN(c3ncnc4sccc34)CC2)cc1C`, for which the inhibition is 21.7%.
As for `O=S(=O)(c1cccc(C(F)(F)F)c1)N1c2ccccc2-n2cccc2C1c1cccnc1` (stereo not given), the inhibition was 17.7%.
With `COc1ccc(N(Cc2cc3cc(OC)ccc3[nH]c2=O)S(=O)(=O)c2ccc(NC(C)=O)cc2)cc1` the figure was -1.84%; with `CC(C)Cn1c(N)c(C(=O)COC(=O)CC23CC4CC(CC(C4)C2)C3)c(=O)n(C)c1=O`, 34.8% (active); with `CCn1c(=O)n(CC)c2cc(N3CCCC3)c(NC(=O)c3ccccc3OC)cc21`, -7.42%.
In the case of `Cc1noc(C)c1COC(=O)CCN1c2ccccc2Sc2ccccc21`, the inhibition was -13.4%.
In the case of `Cc1cnccc1NC(=O)c1cccs1`, the inhibition was 0.67%.
Take `COc1ccc2cc(/C=N/NC(=O)c3ccc(CN(c4ccc(C)c(C)c4)S(C)(=O)=O)cc3)c(Cl)nc2c1`: the inhibition is 20.7%.
In the case of `CC(C)n1c(SCC(=O)Nc2nc3c(s2)CCCC3)nc2c1c(=O)n(C)c(=O)n2C`, the inhibition was 23.6%.
With `Cc1cc([N+](=O)[O-])nn1CCCC(=O)Nc1ccc(Cl)cc1Cl` the figure was -4.49%; with `CC1=C(C(=O)OCc2ccccc2)C(c2ccsc2)C(C#N)=C(N)O1` (stereo not given), 3.63%; with `O=[N+]([O-])c1ccc(CSc2ccc(S(=O)(=O)N3CCOCC3)cn2)cc1`, 0.46%.
Turning to `COc1ccc(S(=O)(=O)N(C)c2ccc(C(=O)Nc3cccnc3)cc2)cc1OC`, the inhibition is 17.4%.
Turning to `CCCCCCN1C2=NCCCN2c2ccccc21`, the inhibition is 10.4%.
With `COc1ccccc1NC(=O)Cn1c(C)cc(=O)c2cccc(OC)c21` the figure was 4.63%; with `Cc1ccc(S(=O)(=O)N(C)c2ccc(C(=O)N3CCN(Cc4ccc5c(c4)OCO5)CC3)cc2)cc1`, 30% (active); with `CCc1nc(Nc2ccncc2)c2oc3ccccc3c2n1`, 12%.
As to `CCN(CC(=O)Nc1c(F)cccc1F)C(=O)/C=C/c1ccc(S(=O)(=O)N2CCCCCC2)cc1`, the inhibition is 6.23%.
With `O=C(O)CC1S/C(=N\N=C2CCCCCC2)N(c2ccccc2)C1=O` (stereo not given), the inhibition was -9.41%.
As for `COc1ccc(-c2cc(C(=O)NCCCN3CCOCC3)c3ccccc3n2)cc1OC`, the inhibition is -2.84%.
Take `NS(=O)(=O)c1ccc(CCNC(=O)c2ccc(C#CC3(O)CCCCC3)cc2)cc1`: the inhibition was -3.61%.
Regarding `CN1CCN(CCC(=O)N/N=C/c2cc3c(cc2[N+](=O)[O-])OCO3)CC1`, the inhibition is -2.21%.
Consider `COc1ccc(C(O)(C(C)C)C(CN2CCOCC2)c2ccc(Cl)cc2)cc1` (stereo not given), for which the inhibition is 13.8%.
With `COc1cc(C)c(/C=C(\C#N)C(=O)Nc2ccc(C)cc2)cc1C(C)C` the figure was 0.73%; with `Cc1ccc(S(=O)(=O)CC(CN2CCCCC2)N2CCCCC2)cc1` (stereo not given), -1.35%; with `COc1ccc(C)cc1S(=O)(=O)N1CCCC(N2CCN(c3ccccc3)CC2)C1` (stereo not given), 6.89%.
With `C/C(=N\N=C1\NC(=O)C(CC(=O)O)S1)c1ccccn1` (stereo not given) the figure was -8.7%; with `CCOc1ccc(OCCC(=O)OCC(=O)NNC(=O)c2ccccc2)cc1`, -3.09%; with `COCCN(C(=O)C1=COCCO1)c1c(N)n(Cc2ccccc2)c(=O)[nH]c1=O`, -15.5%.
With `COc1ccccc1C(c1nnnn1Cc1ccco1)N1CCN(c2cccc(C)c2C)CC1` (stereo not given) the figure was 5.76%; with `CCN1CCS/C1=C/C=C/C1=[N+](CC)CCS1`, 47% (active); with `O=C(OCC(=O)N1CCN(S(=O)(=O)c2ccc(Cl)cc2)CC1)c1cccc(OC(F)F)c1`, -5.85%.
In the case of `O=C(Nc1ccc(Oc2ccccc2)cc1)c1csc([C@@H]2O[C@H](CO)[C@@H](O)[C@H]2O)n1`, the inhibition is 19.7%.
For the molecule `O=C(COc1ccc([N+](=O)[O-])cc1)Nc1ccccc1C(=O)NC1CC1`, the inhibition was -1.57%.

As usually defined, the inhibition is the change of the read-out against control, counted positive when it falls.
